From PubChem BioAssay AID1259343 (VanderVen Lab, College of Veterinary Medicine, Cornell …, 2017)
In all, about 6,200 compounds went through this assay and about 2,900 (47%) were called active. So high a share suggests a set chosen from earlier hits. The list shows a part of the results. Values without a mark were called inactive. Rule as the data show it: active = inhibition above about 50%; inactive = the rest.

Experiment: Mycobacterium tuberculosis growth inhibition, primary screen (AID 1259343)
Conditions: inhibition: at 10 µM, stronger effect = higher value; outcome: 10 uM

SMILES	inhibition
c1cnc(N2CCN(Cc3csc(-c4cccs4)n3)CC2)nc1	40.8%
CNC(=O)c1ccc(N(C)Cc2ccc(Cl)s2)nc1	18.8%
c1ccc2c(c1)oc1c(N3CCCCCC3)ncnc12	-12.7%
CN(C)c1cccc(-c2nc3cc(N)ccc3o2)c1	30.8%
CC(=O)c1ccc(OCCOc2ccc(C#N)cc2)cc1	101% (active)
CCCc1cc(=O)[nH]c(-n2nc(C)cc2NC(=O)c2cccc(OC)c2)n1	99.8% (active)
CCCn1nc(C)c(CNc2ccc(Br)cc2)c1C	20%
CC(C)(C)C1CCC(CN2CC(O)C(N3CCCC3)C2)CC1 (stereo unspecified)	41.1%
CCOC(=O)CNC(=O)CSc1ncnc2c1nnn2Cc1ccccc1	-26.6%
CCN(CC)CCNc1nc(C23CC4CC(CC(C4)C2)C3)cs1	55.4% (active)
Nc1ccn(-c2ccc(Cl)c(Cl)c2)n1	96.1% (active)
Cc1cc(NC(=O)CNCCN2CCCOC2=O)ccc1Cl	77.5% (active)
O=C1NC(=S)SC1=Cc1c(F)cccc1Cl	83.6% (active)
O=C(Cc1noc(C2CC2c2ccc(Cl)cc2)n1)NC1CCCC1 (stereo unspecified)	91.9% (active)
CN1/C(=C/C(=O)Nc2ccc(Cl)cc2)C(C)(C)c2ccccc21	1.72%
CC(C)(C)c1cc(=O)n2[nH]cc(-c3ccc(Cl)cc3)c2n1	32.1%
Nc1cc(F)c(N2CC3CCC2C3)cc1C(=O)O (stereo unspecified)	36.3%
N#CC(Cc1ccccc1)NC(=O)/C=C/c1ccccc1Br (stereo unspecified)	88.1% (active)
O=c1[nH]c(=S)[nH]nc1-c1ccc2c(c1)OCCO2	36.5%
O=[N+]([O-])c1ccc(Sc2nnnn2-c2ccccc2)c([N+](=O)[O-])c1	89.6% (active)
CCCC[P+](CCCC)(CCCC)Cc1ccc(NC(=O)[C@@H](Cc2ccc3ccccc3c2)NC(=NC2CCCCC2)NC2CCCCC2)cc1	95.8% (active)
CC(=O)c1cc(Cl)ccc1OCC(=O)Nc1ccc(C)cc1Br	29.6%
COC(=O)CC1CC(=O)C2C(=O)c3c(OC)ccc(Br)c3C2C1 (stereo unspecified)	28.1%
CC(C)CSc1nnc(C2CCCCC2)o1	-1.92%
O=c1nc(SCc2ccc(C(F)(F)F)cc2)nc2ccccn12	-29.6%
FC(F)Oc1ccc(-c2n[nH]c(=S)n2N=Cc2ccc3c(c2)OCCO3)cc1	85.8% (active)

SMILES	inhibition
O=C(CSc1ncnc2c1cnn2-c1ccc(F)cc1)Nc1ccon1	68.2% (active)
COc1cccc(C(=O)Nc2cc(-c3cccs3)nn2-c2nc(C)cc(=O)[nH]2)c1OC	100% (active)
COc1ccc(/C=N\NC(=O)c2ccncc2)c(C(=O)O)c1OC	42.2%
CN(Cc1cnccn1)c1ccc(-c2nc(-c3cccc(Cl)c3)no2)cn1	80.1% (active)
COc1cccc(CC2(CO)CCCN(C(=O)Nc3cccc(C(F)(F)F)c3)C2)c1 (stereo unspecified)	11%
Fc1ccccc1Nc1nc(COc2cccc(Cl)c2)cs1	75.5% (active)
Cc1ccc(-n2c(Cl)c(Cl)nc(Cl)c2=O)cc1	102% (active)
S=C(NCCc1ccccc1)NC1CCSc2ccccc21 (stereo unspecified)	31.4%
N#CC(=Cc1ccc([N+](=O)[O-])o1)C(=O)NCc1ccco1	49.5%
CS(=O)c1nncn1CC#Cc1ccc(C(F)(F)F)cc1 (stereo unspecified)	37%
Cc1csc(Nc2ccc(Cl)cc2)[n+]1-c1ccc(Cl)cc1	16%
COc1ccc(Cc2n[nH]c(=S)o2)cc1	101% (active)
O=C(NCCc1ccco1)c1ccc(Br)cc1F	5.5%
Cc1ccc(C)c(N2CCN(C(=O)c3ccc4c(=O)nc5c(-c6ccccc6)n[nH]n5c4c3)CC2)c1	46.6%
O=S(=O)(Nc1nc2ccccc2s1)c1ccccc1	57.6% (active)
CC1CCc2onc(C(=O)Nc3nc4ccccc4n3C)c2C1 (stereo unspecified)	7%
CCc1ccc(C(O)c2ncc(-c3cccc(C(F)(F)F)c3)[nH]2)cc1 (stereo unspecified)	34%
CC(C)NS(=O)(=O)Cc1ccc(CNC(=O)Nc2ccc(-c3ccccc3)cc2)cc1	-37.3%
O=C(Nc1ccc(-c2ccco2)cc1)C1CCCN(C(=O)CCc2cccs2)C1 (stereo unspecified)	inactive
O=C(O)c1ccc(Oc2cccc(Br)c2)cc1	91.5% (active)
FC(F)(F)c1cccc(Oc2ccc3c(C4CC4)noc3n2)c1	70.6% (active)
COc1ccc(C(=O)Nc2cc(C)nn2-c2nc(C)c(C)c(=O)[nH]2)c(OC)c1	26.6%
FC(F)(F)c1ccc(Nc2cnn(Cc3ccccc3)c2)nc1	58.1% (active)
CC(C)c1nc(CCNC(=O)C2CC2c2cccc(O)c2)cs1 (stereo unspecified)	39.2%
Cc1ccccc1Cn1nc(-c2cccs2)ccc1=O	89.9% (active)
Fc1ccc(OCc2nnc3sc(C4CC4)nn23)cc1	67% (active)

SMILES	inhibition
Cc1cc(NC(=O)C(C)(C)CCl)n(-c2nc(C)c(C)c(=O)[nH]2)n1	101% (active)
CC(=O)NC(C)C(=O)Nc1cccc(Sc2ccccc2)c1 (stereo unspecified)	62.7% (active)
Cc1ccccc1N1CCN(Cc2cc(C#CCO)cs2)C(C)C1 (stereo unspecified)	-56.2%
C[C@]12C=CC(=O)C=C1CC[C@@H]1C2=CC[C@]2(C)[C@@H](C(=O)CN3CCN(c4cc(N5CCCC5)nc(N5CCCC5)n4)CC3)CC[C@@H]12	89.9% (active)
CC(=O)c1ccc(N2CCCC2)cc1OCc1cccc(C)c1	36.7%
CCCn1cc(SCC(=O)N2CCc3ccccc32)c2ccccc21	16.9%
Cn1cnnc1SCC(=O)Nc1ccc2c(c1)CCC2	-17.5%
CC(C)Cc1ccc(-c2csc(NC(=O)C3COCCO3)n2)cc1 (stereo unspecified)	90.5% (active)
COc1cccc(-c2cnnc(N3CCC(c4ccccc4F)C3)n2)c1 (stereo unspecified)	41.2%
CCc1c(C)nc(-n2nc(C)cc2NC(=O)c2ccccc2C(F)(F)F)[nH]c1=O	101% (active)
CCC(=O)OC(C#N)C1=C(Cl)C(=O)c2ccccc2C1=O (stereo unspecified)	103% (active)
COc1cc2c(cc1NC(=O)CC(C)=NNC=O)oc1ccccc12	95.5% (active)
O=C(NN=Cc1ccco1)c1cc(-c2ccc(Cl)cc2)n[nH]1	43.3%
O=C(Cc1ccc2c(c1)CCC2)NCCc1ccc2c(c1)OCCO2	37.8%
CC(=O)Nc1ccc(/C=C2\C(=O)c3c(O)ccc(Cl)c3C2C)cc1 (stereo unspecified)	28.3%
COc1ccccc1-c1noc2nc(OCc3ccccc3)ccc12	95.3% (active)
CN(Cc1ccc2nsnc2c1)Cc1nc(-c2ccc3c(c2)OCO3)no1	84.1% (active)
Cc1ccc(-c2nc(CN3CCN(c4ccc(Cl)cn4)CC3)c(C)o2)o1	47.3%
CCCSc1n[nH]c(=S)s1	-46%
CC1CCCN(Cc2csc(NC(=O)c3cccc(I)c3)n2)C1 (stereo unspecified)	50.6% (active)
CN(Cc1ccc2nsnc2c1)Cc1nc(COc2ccccc2)no1	65.2% (active)
COc1ccc2c(c1)CC(c1nc(Cc3ccc(F)cc3)no1)CO2 (stereo unspecified)	63.1% (active)
O=C(NS(=O)(=O)Cc1ccccc1)c1sccc1C1CC1	10.6%
CC(=NNC(=O)COc1ccc(F)cc1)c1ccc2c(c1)Nc1ccccc1S2	16%
COCC1CCCN(c2nncc(-c3ccc(Cl)cc3)n2)C1 (stereo unspecified)	9.94%
COc1ccc(OCCCCOc2ccc(Br)cc2)cc1	81.2% (active)

SMILES	inhibition
COc1ccc(CC(=O)Nc2cc(-c3cccs3)nn2-c2nc(C)c(C)c(=O)[nH]2)cc1	99.9% (active)
O=C(CSCc1ccncc1)Nc1ccc(-c2cncnc2)cc1	89.9% (active)
NC(N)=NCc1ccc(Cl)cc1Cl	74.4% (active)
Brc1cnn(Cc2nnc(-c3ccco3)o2)c1	-27.3%
C(=NNc1nc2ccccc2[nH]1)c1c(-c2ccccc2)[nH]c2ccccc12	28.8%
N#Cc1ccc(COc2ccc(Br)cc2Br)cc1	1.7%
Clc1ccc(-c2csc3ncnc(Sc4nnnn4C4CC4)c23)cc1	-14.2%
Cc1ccc(NC2=CC(=O)c3sc(C)nc3C2=O)cc1	99.8% (active)
Cc1cccc(OC(C)C(=O)Nc2nc(C(C)C)cs2)c1 (stereo unspecified)	29.5%
Oc1ccc(-c2nc3cc(Cl)ccc3s2)cc1	36.2%
CC(C)c1cc(CN(C)C(=O)CC23CC4CC(CC(C4)C2)C3)no1	32.9%
N[C@@H](CCCCNC(=O)c1cccnc1)C(=O)NNc1ccc(Cl)cc1	95.5% (active)
Nc1nc(Cl)nc2c1ncn2[C@@H]1O[C@H](CO)[C@@H](O)[C@H]1O	80.5% (active)
COc1ccc(CN2CCN(c3ccc(Oc4ccccc4)cc3)C(=O)C2C)cc1 (stereo unspecified)	28.7%
CN(CC1Cc2ccccc2O1)C(=O)Nc1nc(-c2ccccc2)ns1 (stereo unspecified)	4.41%
O=C(CSC1=NCCS1)N1c2ccccc2Sc2ccccc21	27.6%
O=C(Nc1ccc(Oc2ccccc2F)cc1)C1CCN(C(=O)C2CC23CCC3)CC1 (stereo unspecified)	91.3% (active)
CCOC(=O)c1ccc(C#Cc2ccc3c(c2)C(C)(C)CCS3)nc1	87.4% (active)
C=C(Br)Cn1c(-c2cccs2)nc2ccccc21	4.18%
COCC(=O)N1CCC(C(=O)Nc2cccc(-c3cccc(Cl)c3)c2)CC1	inactive
COc1ccc(-c2cnnc(NCCC3=CCCCC3)n2)c(OC)c1	inactive
Cc1nc(-n2nc(-c3ccco3)cc2NC(=O)C2CC2)[nH]c(=O)c1C	99.8% (active)
O=C(NCc1ccc(Cl)cc1)c1cncn1-c1ccc(-c2ccc(F)c(F)c2)cc1	-2.19%
